# Sampled rows, rich in hits. Any-hit rate of the full collection: about 7.9%.
# HCV inh: qHTS Assay for Inhibitors of Hepatitis C Virus (HCV); Huh7.5.1 HCVcc-Cre infection, luciferase reporter, 44 h; Potency, µM (top dose mostly 41.8 µM), actives largely listed as inhibitors; actives 3.4% (n = 340,000); AID 651820, 2012; active means well fitted inhibition curve with a large enough effect; inconclusive means small, poorly fitted or top-dose-only effect, or another doubt; inactive means no such curve, though single readings can be large or run the other way
#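 Antiviral activity was scored by luciferase reporter output from cells infected with HCVcc-Cre (~0.5 moi) in presence of compound, 44 h infection period, cells seeded 1,000/well 4 h prior.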
# HCMV antiviral: qHTS Assay for inhibitors of the human cytomegalovirus (HCMV); HFF cells, HCMV-luciferase reporter, 72 h; active compounds read low; activity change, negative = inhibition, % at 57.5 µM; actives 4.5% (n = 410,000); AID 1259415, 2018; in the data active means activity change below about -60%; inconclusive means no clear call, values can overlap the other calls; inactive means above about -39%
#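 Two compound doses tested in HFFs infected with HCMV-luciferase, MOI 1 PFU/cell, 72 h at 37C. Lysate luminescence read with OneGlo; data normalized against buffer-only and 10uM Salinomycin inhibitor controls.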
# MARV entry inh: qHTS for inhibitors of binding or entry into cells for Marburg Virus; Marburg virus pseudotyped entry inhibition, cell reporter; actives 1.8% (n = 300,000); Potency, µM (top dose mostly 37.8 µM), usual class: inhibitors; calls by dose curve; tested in HEK293 cells
# FMDV antiviral: High Throughput Screening for Foot and Mouth Disease Virus Antivirals. FMDV antiviral cell-based qHTS. Potency, µM (doses to about 57.9 µM), actives largely listed as inhibitors. actives 1.2% (n = 410,000); calls by dose curve; tested in HEK293T cells; further: read-out not given here; nearly all actives have a fitted effect of over 45% in size
# Lassa entry inh: qHTS for Inhibitors of binding or entry into cells for Lassa Virus. Lassa virus pseudotype entry inhibition, cell reporter. Potency, µM (titrated, usually from 37.9 µM), actives largely listed as inhibitors. actives 1.2% (n = 300,000); calls by dose curve; tested in HEK293 cells; further: nearly all actives have a fitted effect of over 50% in size
# A number is an active result; n = inactive; u = inconclusive; x = not tested or not shown; [ ] = dose if it differs, or a comment.
SMILES,HCV inh,HCMV antiviral,MARV entry inh,FMDV antiviral,Lassa entry inh
CCOc1ccc(S(=O)(=O)N(C(=O)c2ccncc2)c2ccc3oc(C)c(C(=O)OC)c3c2)cc1,x,-79,10µM,n,u
COc1ccc(Nc2nc(-c3cccs3)nc3ccccc23)cc1S(=O)(=O)N1CCOCC1,2.8µM,u,x,u,x
COc1ccc(-c2sc3cc4c(cc3c2C#Cc2cncn2C)OCO4)cc1,5µM,n,x,n,x
Cc1nc2cc(-c3cccc(F)c3)nn2c(C)c1CCC(=O)Nc1ccccc1C(N)=O,x,n,u,u,u
C=C1C(=O)C23CCC4C(C)(C(=O)OC)CCCC4(C)C2CCC1(O)C3 (configuration not stated),3.2µM,-99,u,3.5µM,u
CN1C(=O)C(=Cc2cn(CC(=O)N3CCCC3)c3ccccc23)C(=O)N(C)C1=O,n,n,n,n,n
O=C(Nc1cccnc1)c1ccc(Cl)c(S(=O)(=O)N2CCc3ccccc32)c1,n,u,n,n,n
O=C(NN/C(=N/S(=O)(=O)c1ccc(Cl)cc1)c1ccccc1)c1cccc(Cl)c1,n,n,n,n,x
CCN1CCN(Cc2ccc(NC(=O)c3cc(NC(=O)C(=O)c4c[nH]c5ccccc45)cc(OC)c3)cc2C(F)(F)F)CC1,n[8.37 µM],-101,x,u,x
COc1ccc(CN2CCC(n3nccc3NC(=O)c3cccc(F)c3)CC2)cc1O,n,-87.4,n,n,n
O=C(c1cccs1)N1CCc2c([nH]c3ccccc23)C1c1ccccn1 (configuration not stated),n,n,x,n,x
COc1ccc(NC(=O)c2ccncc2)cc1S(=O)(=O)N1CCCCC1,x,n,x,n,x
COC(=O)c1cn([C@@H]2C[C@@H](C(=O)N3CCCCCC3)N(Cc3cc4ccccc4s3)C2)nn1,x,x,x,n,x
CCN(CC)S(=O)(=O)c1cc(NC(=O)c2ccc(-n3cncn3)c([N+](=O)[O-])c2)ccc1C,11µM,-84,u,13µM,u
Cc1ccc(-n2c(=O)c3cccnc3n2CC(=O)Nc2cccc(C)c2C)cc1,x,-63,x,n,n
COc1ccc(NC(=S)NC2CCCCC2)cn1,n,-87,n,n,n
C/C(Cl)=C\Cn1c(O)c(N=NC(N)=S)c2cc(Br)ccc21,11.2µM,-109.2,x,u,x
CN1CCN(S(=O)(=O)c2ccc(Sc3nnnn3-c3ccccc3)c([N+](=O)[O-])c2)CC1,n,n,u,20µM,n
Cc1cccc(C)c1NC(=O)[C@H]1CCCCN1C,x,x,n,x,x
COc1ccc(-n2nc(C(=O)NCC(=O)NCc3ccccc3OC)c3ccccc3c2=O)c(OC)c1,n,n,n,n,x
CCOC(=O)c1nc(S(C)(=O)=O)ncc1Cl,u,-70,u,x,n
Cc1ccc(/C=N/NC(=O)CSc2nc3ccccc3c(=O)n2-c2ccccc2C)s1,u,-69,u,n,u
O=C(Nc1ccc2nc3n(c(=O)c2c1)CCCCC3)c1ccccc1[N+](=O)[O-],u,n,x,n,x
COc1ccc(CN2CCN(C(c3ccc(F)cc3)c3ccc(F)cc3)CC2)c(OC)c1OC,1µM,n,x,n,x
Cc1cc(C)cc(NC(=S)NCCc2ccc(S(N)(=O)=O)cc2)c1,n,n,n,n,n
SMILES,HCV inh,HCMV antiviral,MARV entry inh,FMDV antiviral,Lassa entry inh
COc1cccc(-c2cncnc2NCCN2CCOCC2)c1,x,x,x,n,x
CCOC(=O)C1C(=O)N(C)C2(C)CC1c1ccccc1O2 (configuration not stated),n,n,n,n,n
COc1ccccc1OCC(=O)NNC(=O)CCCC(=O)NNC(=O)COc1ccccc1OC,n,n,x,n,x
C#CCOCCOCCOCCNc1nc(N2CCN(C(=O)CCCCCCCCCCNC(=O)[C@H](CCCCN)n3cc(CCO)nn3)CC2)nc(N2CCN(C(=O)CCCCCCCCCCNC(=O)[C@H](CCCCN)n3cc(CCO)nn3)CC2)n1,n,x,x,n,x
O=C(O)c1ccc(-n2cccc2/C=N/NC(=O)c2cc3cc(Br)ccc3o2)cc1,x,x,n,x,x
O=C(Nc1ccc([N+](=O)[O-])cc1)Nc1cnccn1,n,-81,x,n,x
CCOc1ccc(CCNC(=O)[C@@H](O)c2ccccc2)cc1,x,x,n,x,x
